The values below come from PubChem BioAssay (Tox21).

Results filed as inconclusive are left out. Values without a mark were called inactive. Calls of active or inactive are those of the source. Calls come from the whole dose curve.
% is set by controls: 0 for no effect and ±100 for the full control effect; potency is the fitted concentration of half-maximal effect.

The test can be described thus: p53 small molecule agonists, cell-based qHTS assay with human liver microsomes: qHTS cell viability counter screen (AID 1963579). Note: nearly all actives have a fitted effect of over 45% in size. Particulars: p53RE-bla HCT-116 viability, ATP luminescence, 16 h, HLM; series mostly up to 66 µM; activity change, negative = cytotoxicity: at the top concentration. The source says:
National Center for Advancing Translational Sciences [NCATS]
Division of Preclinical Innovation [DPI]
U.S. Environmental Protection Agency [EPA]
National Institutes of Environmental Health Sciences [NIEHS]
National Toxicology Program [NTP]
U.S. Food and Drug Administration [FDA]
p53, a tumor suppressor protein, is activated following cellular insult, including DNA damage and other cellular stresses. The activation of p53 regulates cell fate by inducing DNA repair, cell cycle arrest, apoptosis, or cellular senescence. The activation of p53, therefore, is a good indicator of DNA damage and other cellular stresses. […] The activation of the reporter gene under culture conditions can be detected by fluorescence intensity. This cell line was used to screen the Tox21 10K compound library in the condition of presence of human liver microsomes and to identify agonists that activate the p53 signaling pathway after in vitro metabolic activation (Ooka et al., Archive of Toxicology 96:1975-1987, 2022).
Tox21 Assay Protocol Summary:
The p53RE-bla cells were dispensed at 4,000cells/3ul/well in 1536-well black-clear bottom plates. After the assay plates were incubated at 37 C, 5% CO2 incubator for 5 hours, 23 nL of compounds dissolved in DMSO, positive controls or DMSO only was transferred to the assay plate. Following compound addition, 3 uL of human liver microsomes (XenoTech, Kansas City, KS) at final concentration of 0.5 mg/mL and 1uL of B-Nicotinamide adenine dinucleotide 2'-phosphate (NADPH) at final concentration of 0.5 mg/mL were transferred to the assay plate. The plates were incubated at 37 C for 16 hours. 1 uL of LiveBLAzer detection mixture was added to each well and the plates were incubated at room temperature in the dark for 2 h. Fluorescence intensity at 460 and 530 nm emission and 405 nm excitation were measured by an Envision plate reader. For cell viability readout that measures cytotoxicity, 4 ul/well of CellTiter-Glo reagent was added into the assay plates using a Flying Reagent Dispenser. After 30 min incubation at room temperature, the luminescence intensity in the plates was measured using a ViewLux plate reader.
On to `CC(NN)c1ccccc1` (stereo not given), for which the activity change, negative = cytotoxicity was -4.08% [at 13.5 µM].
Take `COc1ccccc1N1CCN(CCCNc2cc(=O)n(C)c(=O)n2C)CC1`: the “activity change, negative = cytotoxicity” value was 12.1% [at 30.3 µM].
For the molecule `O=[N+]([O-])c1cccc(S(=O)(=O)NCCNS(=O)(=O)c2cccc([N+](=O)[O-])c2)c1`, the “activity change, negative = cytotoxicity” value was -3.69% [at 30.3 µM].
As to `CCCCCCCCCCCCCCBr`, the “activity change, negative = cytotoxicity” value is -4.62%.
In the case of `O=C(CCCl)NCc1ccccc1`, the “activity change, negative = cytotoxicity” value was 1.66% [at 30.3 µM].
Consider `Cl[Si](Cl)(c1ccccc1)c1ccccc1`, for which the “activity change, negative = cytotoxicity” value was -1.69%.
Same read-out and setting: the same measure for `C=CCc1ccccc1OCC(O)CNC(C)C` (stereo not given): 1.1% [at 30.3 µM].
For `CCCCCCCCCOC(=O)c1ccc(O)cc1`, the Potency was 18 µM (active).
Take `Cn1c(=O)[nH]c2ncn(C)c2c1=O`: the “activity change, negative = cytotoxicity” value is 2.51%.
As for `CC(C)(C)N(CCO)CCO`, the “activity change, negative = cytotoxicity” value was 1.05%.
As for `CN1C[C@@H]2C[C@H]1CN2c1cc2c(cc1F)c(=O)c(C(=O)O)cn2C1CC1`, the activity change, negative = cytotoxicity is 13.7% [at 13.5 µM].
Still for that read-out and setting: the same measure for `Nc1c(Cl)cc(Cl)cc1Cl`: 5.62%; for `[Cl][Pt-2]([Cl])([Cl])[Cl]`: -17.4%.
As to `CC(C)OC(=O)c1ccccc1`, the “activity change, negative = cytotoxicity” value was -4.38%.
As for `CCCCCCCC/C=C/C(=O)O`, the “activity change, negative = cytotoxicity” value was 2.69% [at 30.3 µM].
On the same count and under the same terms, the same measure for `Oc1ccc(C2CNCCc3c2cc(O)c(O)c3Cl)cc1` (stereo not given): -3.88% [at 30.3 µM]; for `CCN(CCC#N)c1ccc(N=Nc2ccc([N+](=O)[O-])cc2)cc1`: 0.488%.
Still for that read-out and setting: to `O=[N+]([O-])c1ccc(CO)cc1` belongs -3%.
Still for that read-out and setting: to `CCCC(C)C=O` (stereo not given) belongs -1.51%.
With `CNc1ccc(O)cc1`, the Potency was 25.7 µM (active).
`Nc1cc(C(F)(F)F)ccc1S`: the “activity change, negative = cytotoxicity” value was 14.1% [at 30.3 µM].
For the molecule `Clc1nnc(Cl)c2ccccc12`, the “activity change, negative = cytotoxicity” value is 3.74%.
On the same count and under the same terms, the same measure for `CCNS(=O)(=O)c1ccc(C)cc1`: 3.04%; for `CCCCCCCC/C=C\CCCCCCCC(=O)OC`: 3.36%.
On the same count and under the same terms, the same measure for `CCNC(=O)C1CC(C)CCC1C(C)C` (stereo not given): 5.12%; for `Cc1ccccc1C#N`: -2.62%.
Consider `O=C1c2ccccc2C(=O)C1c1ccc(Br)cc1`, for which the “activity change, negative = cytotoxicity” value was -4.94% [at 30.3 µM].
With `CC(=O)OCC(=O)[C@@]1(O)CCC2C3CCC4=CC(=O)CC[C@]4(C)C3[C@@H](O)C[C@@]21C` (stereo not given in full), the “activity change, negative = cytotoxicity” value was 0.933% [at 30.3 µM].
The same measure, in the same setting: to `CCOC(=O)Cn1c(=O)sc2cccc(Cl)c21` belongs 3.67%.
Still for that read-out and setting: to `CN(C)c1ccc(C(c2ccccc2)c2ccc(N(C)C)cc2)cc1` belongs -19.4%; to `O=C1CCCCCCCCCCC(=O)OCCO1`, -3.25%.
For `Cc1nc2ccccn2c(=O)c1CCN1CCC(C(=O)c2ccc(F)cc2)CC1`, the “activity change, negative = cytotoxicity” value was 0.719% [at 30.3 µM].
Turning to `C[C@@H]1CN(CCCn2c3ccccc3c3ccccc32)C[C@H](C)N1`, the “activity change, negative = cytotoxicity” value is 2.84% [at 30.3 µM].
Still for that read-out and setting: to `OC1(c2ccccc2)CCNCC1` belongs -2.11% [at 30.3 µM]; to `NCC1CCC(C(=O)Oc2ccc(CCC(=O)O)cc2)CC1` (stereo not given), -0.591% [at 30.3 µM]; to `CC(=O)Nc1ccc(N)cc1`, 2.54%.
On to `Oc1ccccc1Cc1ccccc1O`, for which the “activity change, negative = cytotoxicity” value is 0.0521%.
The same measure, in the same setting: to `N#CCC(=O)NN` belongs -8.74% [at 30.3 µM].
Take `O=C(Nc1ccc([N+](=O)[O-])cc1)Nc1ccc([N+](=O)[O-])cc1`: the “activity change, negative = cytotoxicity” value is 11% [at 30.3 µM].
Turning to `CC(C)[N+](C)(C)CC(O)COc1cccc2ccccc12` (stereo not given), the “activity change, negative = cytotoxicity” value was -0.499% [at 30.3 µM].
